# The list is not random: actives were taken first. Their share in the collection is about 1.3%.
# RTF Ca sens act – cardiac RTF calcium sensitization; IANBD-labeled TnC RTF fluorescence at EC20 calcium; 0% EC20 calcium, 100% full calcium; activation, % at 7.2 µM; 0.24% of 340,000 active;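 active means activation above the mean over all tested compounds plus 3 SD, cut at about 30% in these data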;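 further: rise in fluorescence read as greater calcium sensitivity of cardiac thin filaments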
# C-LANA FP – blocks KSHV LANA C-terminal domain binding to DNA; MBP-C-LANA/FAM-LBS DNA binding, fluorescence polarization; inhibition, % at 9 µM; 0.078% of 340,000 active; AID 504423;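 active means highest replicate inhibition at or above 60% at 9 µM, even if other replicates fall short; inactive means all replicates below 60% inhibition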;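 further: 0% = neutral control wells and 100% = 4 µM acridine orange control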
# LANA-H2B inh – blocks KSHV LANA binding to histone H2A/H2B; inhibition, % (no concentration beside the values); Q9QR71; cell-free LANA-H2A/H2B peptide, fluorescence polarization; 0.6% of 320,000 active; in the data active means inhibition mostly above about 10%, no sharp cut-off; inactive means mostly below about 6.7%
# Target sequence (Q9QR71 whole entry, looked up): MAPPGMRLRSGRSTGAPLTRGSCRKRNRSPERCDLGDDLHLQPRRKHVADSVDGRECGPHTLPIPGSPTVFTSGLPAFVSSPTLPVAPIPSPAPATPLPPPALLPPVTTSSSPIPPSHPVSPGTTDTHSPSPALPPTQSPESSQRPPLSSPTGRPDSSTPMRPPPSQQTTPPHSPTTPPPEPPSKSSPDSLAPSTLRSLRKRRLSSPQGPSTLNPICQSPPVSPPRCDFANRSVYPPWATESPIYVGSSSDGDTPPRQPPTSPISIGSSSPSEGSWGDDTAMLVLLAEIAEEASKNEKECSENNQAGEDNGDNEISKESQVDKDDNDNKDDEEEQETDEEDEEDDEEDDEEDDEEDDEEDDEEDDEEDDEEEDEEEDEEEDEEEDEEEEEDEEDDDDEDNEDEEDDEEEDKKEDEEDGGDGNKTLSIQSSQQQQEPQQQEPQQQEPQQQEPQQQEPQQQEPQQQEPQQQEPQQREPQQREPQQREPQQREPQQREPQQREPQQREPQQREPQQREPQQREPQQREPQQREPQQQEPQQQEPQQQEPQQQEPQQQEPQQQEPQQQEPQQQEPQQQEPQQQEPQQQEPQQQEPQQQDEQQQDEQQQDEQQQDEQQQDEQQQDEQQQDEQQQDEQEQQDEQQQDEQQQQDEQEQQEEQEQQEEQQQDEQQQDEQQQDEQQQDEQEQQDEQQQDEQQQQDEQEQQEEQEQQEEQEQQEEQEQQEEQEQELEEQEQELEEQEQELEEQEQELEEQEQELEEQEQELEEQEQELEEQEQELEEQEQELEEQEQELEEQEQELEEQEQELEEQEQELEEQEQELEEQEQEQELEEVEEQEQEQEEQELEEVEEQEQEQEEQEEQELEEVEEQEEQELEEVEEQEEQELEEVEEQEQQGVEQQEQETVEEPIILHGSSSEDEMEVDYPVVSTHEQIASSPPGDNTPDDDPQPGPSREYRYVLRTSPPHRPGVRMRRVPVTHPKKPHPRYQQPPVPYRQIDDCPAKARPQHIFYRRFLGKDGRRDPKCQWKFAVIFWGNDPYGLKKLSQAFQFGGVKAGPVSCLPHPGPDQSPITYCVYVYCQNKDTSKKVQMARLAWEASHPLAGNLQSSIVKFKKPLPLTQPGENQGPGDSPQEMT
# eLon inh – E. coli protease La inhibition; P0A9M0; purified E. coli Lon protease, fluorescence polarization; inhibition, % at 7.94 µM; 0.42% of 360,000 active; AID 602123; in the data active means inhibition above about 13%, passing the limit was not always enough;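 further: 0% = enzyme with probe and DMSO and 100% = no enzyme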
# RTF Ca sens inh – cardiac RTF calcium desensitization | IANBD-labeled cardiac RTF, Ca2+ fluorescence | AID 493244 | 0.12% of 340,000 active | P19429+P45379 | inhibition, % at 7.15 µM;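 active means inhibition above the mean inhibition of all tested compounds plus 3 SD, cut at about 17% in these data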;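 further: assay run at fixed EC70 calcium of 1.6 mM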
# Keap1-Nrf2 PPI – inhibitors of human Keap1-Nrf2 protein-protein interaction. Q14145. Keap1 Kelch-Nrf2 peptide fluorescence polarization, 1536-well. inhibition, % at 9.4 µM. 0.15% of 340,000 active. AID 504523; in the data active means inhibition above about 12%;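 further: human Keap1 Kelch domain with fluorescein labeled Nrf2 9mer peptide probe; 0% = neutral control wells and 100% = peptide positive control; higher means more block of Keap1 binding to Nrf2 peptide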
# The depositor's hits bear a star; i = inactive; / = not tested or not shown; + = active, no number.
SMILES,RTF Ca sens act,C-LANA FP,LANA-H2B inh,eLon inh,RTF Ca sens inh,Keap1-Nrf2 PPI
O=C(/C=C/c1cccs1)Nc1nncs1,1.8,1.8,14.6*,-6.3,-3.3,-1.4
CC1(c2nnc(-c3ccccc3)o2)CC(c2ccncc2)=NO1 (stereo unspecified),6.8,-0.6,-0.5,-0.3,-6.1,-2.3
CC(OC(=O)/C(C#N)=C/c1ccc(N(C)C)cc1)C(=O)N(C)Cc1ccccc1 (stereo unspecified),30.2*,3.4,-8.1,-255.4,-48.0,-8.6
COc1ccccc1NC(=O)c1c([N+](=O)[O-])cnn1C,0.8,0.7,15.3*,-5.3,-22.8,3.3
O=C(COc1ccc(F)cc1Br)N1CCN(c2ncccn2)CC1,0.9,-1.6,0.2,1.4,-20.2,-1.8
Cc1onc(-c2ccccc2)c1C(=O)N1CCN(c2ccc([N+](=O)[O-])cc2)CC1,-6.3,0.2,15.9*,-5.3,10.9,0.8
CN(C)S(=O)(=O)c1ccc(C(=O)N2CCN=C2SCc2cccnc2)cc1,-1.1,1.5,-3.9,-10.7,-5.7,-1.9
O=C(CCCN1C(=O)c2cccc3cccc(c23)C1=O)N1CCN(c2ccccc2)CC1,-2.3,-0.2,16.8*,0.1,-4.4,-2.2
CCOc1ccc(C2CC(c3ccccc3C)n3nc(N)nc3N2)cc1 (stereo unspecified),0.0,1.7,32.5*,0.3,-2.3,2.3
CC(OC(=O)c1cccc(O)c1)C(=O)N(C)Cc1ccccc1 (stereo unspecified),0.2,-0.9,1.8,6.6,-11.7,-2.6
Cn1ncc([N+](=O)[O-])c1C(=O)Nc1ccc(C2CCCCC2)cc1,1.1,-0.8,0.4,-3.4,-1.1,-4.4
CN(CCCC1CCCC1)C(=O)CCc1nnc(-c2ccccc2)o1,-3.9,-1.1,2.5,4.6,1.9,3.4
COc1ccc(CSc2nnc(C)s2)cc1F,3.2,-0.2,+,-0.4,-2.2,-6.9
Clc1ccc(OCCN2CCCCC2)cc1Cl,-0.9,-1.6,2.1,-21.0,-4.6,-2.2
O=C(CN1CCN(c2cccc(Cl)c2)CC1)NC1CCCc2ccccc21 (stereo unspecified),-6.5,-0.9,20.0*,-24.4,-1.4,-2.6
CSc1ccccc1NC(=O)Cn1ccsc1=N,1.2,-0.1,10.7*,-6.7,-13.6,4.0
COc1ccc(OC)c(/C=C/c2nc3ccccc3[nH]c2=O)c1,71.8*,6.5,4.4,4.1,-103.2,1.6
Cc1cccc(NC(=O)COC(=O)Cc2cccc(C(F)(F)F)c2)c1C,-1.1,-2.2,+,7.7,-22.2,-5.9
O=C(Cn1nc(Cc2cccnc2)c2ccccc2c1=O)Nc1cc(F)ccc1F,0.5,0.3,-2.0,-5.9,-7.2,1.4
CC(C(=O)Nc1ccccc1)N1CCN(C(=O)c2ccco2)CC1 (stereo unspecified),3.2,-0.1,68.1*,-5.8,4.5,-4.5
COc1ccc(OC)c(CC(=O)Nc2cc(S(=O)(=O)N3CCCCC3)ccc2C)c1,-3.0,-0.1,71.4*,-6.0,0.2,3.2
COc1cc(OC)c(OC)cc1/C=C1/Cc2ccccc2C1=O,31.4*,1.1,-2.3,-86.0,-59.8,-26.5
Cc1ccc(S(=O)(=O)NC(=O)NC(C)Cc2ccccc2)cc1 (stereo unspecified),0.6,0.5,0.3,-3.9,3.8,4.2
COc1cccc(C2CC(c3ccc(Cl)cc3)n3nc(N)nc3N2)c1 (stereo unspecified),-7.3,-1.1,+,1.5,-3.6,-0.9
CCOc1ccc(OCC)c(NC(=O)CN2CCN(CC(=O)NC(C)C)CC2)c1,-4.2,0.3,14.3*,-6.2,-9.6,-2.6
SMILES,RTF Ca sens act,C-LANA FP,LANA-H2B inh,eLon inh,RTF Ca sens inh,Keap1-Nrf2 PPI
O=C(COc1ccc(F)cc1Br)N1CCN(S(=O)(=O)/C=C/c2ccccc2)CC1,0.3,-0.7,87.3*,-4.4,3.2,0.5
COC(=O)/C(=N/Nc1ccccc1C)Sc1nnc(C(O)c2ccccc2)n1-c1ccccc1 (stereo unspecified),6.3,0.2,-0.7,-7.6,7.5,2.1
Oc1ccccc1/C=N/Nc1ncc(Br)cn1,-1.2,-1.6,+,15.5,-6.2,-0.9
Cc1ccsc1/C=N/NC(=O)c1ccc(-n2cccc2)cc1,-4.8,0.6,2.9,-5.4,16.1,-0.7
CCCc1cc(=O)[nH]c(SCC(=O)N2CCc3cc(OC)c(OC)cc3C2)n1,-1.7,-1.7,0.2,-4.5,-3.7,-1.4
Cc1c(O)c2c3c(cccc3c1O)C(=O)N(c1ccccc1)C2=O,51.7*,27.6,0.2,-14.3,-31.4,4.3
O=c1[nH]c2ccccc2nc1/C=C(\O)c1cccs1,61.0*,-16.2,4.8,-119.2,-74.4,-15.4
COc1ccc(CC(=O)N(Cc2ccccc2)c2ccccc2)cc1S(=O)(=O)N1CCOCC1,0.5,-0.8,15.7*,-5.0,-6.7,-4.8
NNC(=O)C1SCCN1S(=O)(=O)c1ccc(Cl)cc1 (stereo unspecified),2.2,1.2,-2.0,7.8,-3.7,-2.8
Cc1ccccc1C1=C/C(=C(\SS/C(C(=O)c2ccc(OCC(=O)O)c(Cl)c2Cl)=C2\C=C(c3ccccc3C)SS2)C(=O)c2ccc(OCC(=O)O)c(Cl)c2Cl)SS1,-44.4,99.5*,/,-7.7,-13.5,5.0
Cc1cc(C)n(CC(=O)O)c(=O)c1[N+](=O)[O-],-3.0,0.1,6.0,5.2,0.3,1.6
Oc1ccc(/C=N/N=C/c2ccc(O)c(O)c2)cc1O,2.8,76.8*,7.1,3.4,-1.4,-7.4
N#Cc1ccccc1OCC(=O)OCC(=O)Nc1ccc2c(c1)OCO2,-2.9,0.2,-1.7,-3.6,6.9,0.7
Cc1ccc(OCCN(C)C(=O)c2cc(COc3ccc(F)cc3F)on2)cc1,0.9,3.1,172.8*,-0.8,-4.2,-1.6
O=c1cc(-c2ccccc2)oc2cc(O)ccc12,9.2,-1.4,/,-0.4,3.7,-6.9
COc1ccc(Cl)cc1S(=O)(=O)N1CCC(C(=O)NCC2CCCO2)CC1 (stereo unspecified),-4.2,1.9,-3.9,-13.4,6.1,-1.8
COc1ccc(OC)c(CCNC(=O)Cn2nc(C)c3c(C)n(-c4ccccc4)nc3c2=O)c1,2.7,6.7,13.2,-16.2,-5.3,3.2
Cn1cccc1CC(=O)NNC(=O)Nc1ccc(Cl)cc1,-2.4,0.7,75.5*,-4.1,5.9,1.2
O=C(Cn1nc(Cc2cccnc2)c2ccccc2c1=O)Nc1ccccc1F,2.7,-1.9,15.7*,-6.0,1.3,-0.5

# Bioassay records as filed in PubChem.
